High-throughput results deposited in PubChem BioAssay by Broad Institute.
AF4-AF9 inh: inhibitors of human MLL-AF4/AF9 interaction; AID 651704; inhibition, % at 10 µM; AlphaScreen, biotin-AF4 peptide binding to FLAG-AF9; actives 0.47% (n = 350,000); P42568;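 active means every replicate reaching a set inhibition limit, whatever the replicate mean, cut at about 25% in these data; inconclusive means mean inhibition reaches that limit but some replicates miss it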
RAD52 inh: RAD52 (human) annealing inhibition. inhibition, % at 18.7 µM. recombinant RAD52 DNA annealing, FRET fluorescence. actives 0.46% (n = 360,000);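 active means every replicate showing at least 50% inhibition; inconclusive means mean inhibition at least 50% but not in every replicate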
Target sequence (P43351 whole entry, looked up): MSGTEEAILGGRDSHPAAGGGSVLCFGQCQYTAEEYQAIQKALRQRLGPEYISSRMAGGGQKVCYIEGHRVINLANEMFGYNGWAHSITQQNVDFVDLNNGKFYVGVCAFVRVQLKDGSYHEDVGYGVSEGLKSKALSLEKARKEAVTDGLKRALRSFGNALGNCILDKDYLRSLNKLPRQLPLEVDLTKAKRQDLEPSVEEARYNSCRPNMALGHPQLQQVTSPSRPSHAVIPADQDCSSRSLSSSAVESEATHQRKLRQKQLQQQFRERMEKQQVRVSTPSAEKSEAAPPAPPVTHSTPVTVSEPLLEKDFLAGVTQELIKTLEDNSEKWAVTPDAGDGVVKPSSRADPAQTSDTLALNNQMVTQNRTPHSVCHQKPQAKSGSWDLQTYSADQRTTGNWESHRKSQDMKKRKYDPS
dFosB act-1: enhances mouse delta FosB homodimer DNA binding; P13346; purified delta FosB, TAMRA-CDK5 oligo fluorescence polarization; percent of positive-control signal above neutral wells; activation, % at 25 µM; actives 0.99% (n = 340,000); AID 493131;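 active means mean activation above about 17%, with every replicate also reaching it, limit read from the data, passing the limit was not always enough; inconclusive means only one of the two conditions met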
DENV2 CPE rescue: DENV2-induced cell death inhibition; DENV2-infected cells, cytopathic effect rescue, plate reader; CPE inhibition, % at 9.99 µM; actives 1.7% (n = 350,000); AID 651640; in the data active means CPE inhibition above about 20%, passing the limit was not always enough; inconclusive means no clear call, values can overlap the other calls; tested in BHK-21 cells
INS-1E GSIS act: primary screen for activators of insulin secretion dependent on glucose, INS-1E cells, GLuc reporter luminescence | INS-1E GLuc reporter insulin secretion, 2-3 h | activation, % at 16.6 µM | actives 0.61% (n = 370,000) | AID 743287;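 active means lowest replicate activation of at least 40%, so every replicate reaches that level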
RAD54 branch: blocks human RAD54 Holliday junction branch migration; Q92698; FAM/BHQ fluorescence; inhibition, % at 10.4 µM; actives 0.14% (n = 360,000); AID 602329;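 active means mean normalized replicate activity at least 40 and at least half of replicates scoring 40 or more; inconclusive means only one of the two criteria met; inactive means mean below 40 and under half of replicates reaching 40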;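 further: inhibitors cause a drop in the FAM fluorescence signal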
dFosB act-2: delta FosB (mouse) homodimer activation; purified delta FosB, TAMRA-CDK5 oligo fluorescence polarization; normalised: neutral wells 0, positive control 100; shares compounds with dFosB act-1; activation, % at 24.9 µM; AID 588690; 2,400 tested, under 10 active;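 active means highest replicate activation at or above 34% and every replicate reaching that threshold; inconclusive means meets only one of the two criteria; inactive means meets neither criterion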;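 further: higher polarization means more probe DNA bound by delta FosB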
Rad54 DNA ctr: binds DNA, flagging false Rad54 inhibitor hits. Acridine orange-DNA displacement, fluorescence polarization, 20 min. actives 8% (n = 460). AID 651673. AC50, µM (top dose mostly 35 µM). shares compounds with RAD54 branch;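 active means signal drop giving an AC50 within twice the top valid tested concentration of each sample, actives reach about 35 µM in these data; inactive means activity opposite to expected, plus the rest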;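 further: polarization loss reports compound binding to salmon sperm DNA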
AlphaScreen intf: interferes with the AlphaScreen assay signal. shares compounds with AF4-AF9 inh. actives 45% (n = 530). AlphaScreen interference counter-screen, signal luminescence. AC50, µM (titrated, usually from 12 µM); cut-off not given, nearly all actives have AC50 up to about 14 µM
DNA binder FP: counter-screen for RAD52 inhibitors: DNA binding compounds; actives 8% (n = 1,000); AC50, µM; shares compounds with RAD52 inh; Salmon sperm DNA/acridine orange FP displacement;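 active means fitted half-maximal concentration for signal loss at or below twice the highest dose tested, in every separate run, actives reach about 64 µM in these data; inconclusive means runs disagree, or flat partial signal loss, or poor fit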
Hits are given with their value; n = inactive; u = inconclusive; x = not tested or not shown. Hits are enriched below; roughly 3.1% of the tested compounds scored in any of these assays.

SMILES	AF4-AF9 inh	RAD52 inh	dFosB act-1	DENV2 CPE rescue	INS-1E GSIS act	RAD54 branch	dFosB act-2	DNA binder FP	others
C[C@@H]1CN([C@H](C)CO)C(=O)c2cc(NC(=O)Cn3cnnn3)ccc2O[C@@H]1CN(C)S(=O)(=O)c1ccccc1	n	n	x	n	n	x	x	x
CN(C)CCCNc1cc(-c2ccccc2)nc2cc(-c3cccc(F)c3)nn12	n	67	56	n	n	90	n	n	Rad54 DNA ctr=n
CS(=O)(=O)N1CC(=O)N2[C@H](C1)[C@H](c1ccc(C#Cc3ccccc3)cc1)[C@@H]2CO	n	n	x	n	n	x	x	x
COc1ccc(OCC(O)CN2CCC(CN3C(=O)c4cccc5cccc(c45)C3=O)CC2)cc1 (stereo not drawn)	n	96	45	n	n	x	n	n
C[C@@H]1CN([C@@H](C)CO)C(=O)c2cc(NC(=O)CCCN(C)C)ccc2O[C@@H](C)CCCCO[C@H]1CN(C)S(=O)(=O)c1ccccc1	n	n	x	n	n	n	x	x
CCN(CC)CCNc1ncnc2c1sc1nc(N3CCOCC3)c3c(c12)CCCC3	n	66	31	n	n	x	n	65µM
CCc1ccc2nc(N(CCCN(C)C)C(=O)c3ccc(S(=O)(=O)N4CCCc5ccccc54)cc3)sc2c1	n	71	23	n	n	n	n	n
Cc1cc(N2CCCC2)nc2ccc(NC(=S)NCCCN3CCC(C)CC3)cc12	n	76	46	n	n	x	n	n
O=C(CN1CCOCC1)NCC[C@H]1CC[C@@H](NC(=O)c2ccc3c(c2)OCO3)[C@@H](CO)O1	n	n	x	n	n	n	x	x
CCN(c1ccccc1)S(=O)(=O)c1ccc(C(=O)N(CCCN(C)C)c2nc3cc4c(cc3s2)OCO4)cc1	u	66	29	n	n	n	n	n
CC(C)NC(=O)N(C)C[C@@H]1OCc2cnnn2CCCC(=O)N([C@H](C)CO)C[C@@H]1C	n	n	x	n	n	n	x	x
O=C1O[C@H](c2ccccc2)[C@H](c2ccccc2)N2[C@H]1[C@@H](C(=O)N1CCCCCCC1)[C@]1(C(=O)Nc3ccc(C#CC4=CCCCC4)cc31)[C@H]2c1ccccc1OCCO	n	n	x	n	x	n	x	x
Cc1noc(C)c1S(=O)(=O)Nc1ccc2c(c1)CC(=O)N([C@H](C)CO)C[C@H](C)[C@H](CN(C)Cc1ccc(C(=O)Nc3ccccc3N)cc1)O2	n	n	x	n	n	x	x	x
Cc1ccc(NC(=O)C2CCCN(S(=O)(=O)c3ccc4[nH]c(=O)ccc4c3)C2)cc1C (stereo not drawn)	n	n	n	n	n	n	x	x
CCOc1ccc(CCN2C(=S)N([C@@H](CC(C)C)CN3CCCC3CN3C(=S)NC[C@@H]3Cc3ccc(O)cc3)C[C@@H]2Cc2ccc(O)cc2)cc1 (stereo partly drawn)	n	79	51	31	n	n	n	n
CC[C@H](C)[C@@H]1NC(=O)c2cc([N+](=O)[O-])cc(F)c2NCCCC[C@@H](C(N)=O)NC(=O)[C@H](CCCCN)NC1=O	u	65	21	n	x	n	n	x	AlphaScreen intf=n
CCCCCCCCCCCC1N=C(N)NC(CCCO)=C1C(=O)OC (stereo not drawn)	n	88	42	n	x	x	u	u
CS(=O)(=O)Nc1ccc2c(c1)[C@H]1C[C@H](CC(=O)NCc3cccnc3)O[C@@H](CO)[C@H]1O2	n	n	x	n	n	n	x	x
CCOc1cc2[nH]c(=O)n(Cc3ccc(C(=O)NCCCN4CCC(C)CC4)cc3)c(=O)c2cc1OCC	n	n	26	n	n	60	n	x	Rad54 DNA ctr=n
COc1ccc(C(=O)CN2CCN(CCN3C(=O)c4cccc5cccc(c45)C3=O)CC2)cc1	x	n	42	n	n	64	n	x	Rad54 DNA ctr=n
CN(C)CCCN1C(=O)c2cccc3cccc(c23)C1=O	n	58	20	n	n	102	n	n	Rad54 DNA ctr=n
Cc1cc(N2CCN(C)CC2)nc2ccc(NC(=S)NCCCN3CCc4ccccc4C3)cc12	n	100	31	n	n	80	n	n	Rad54 DNA ctr=n
